Bioassay records (PubChem)
HEK293 tox: cytotoxicity in counter-screen for GLP-1R inverse agonists. Potency, µM (top dose mostly 38.3 µM), without a hit: top-dose activity change, negative = inhibition, hits mostly inhibitors. HEK293 cAMP-luciferase reporter cells, luminescence, 24 h. 0.13% of 410,000 active;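 note: loss of luciferase light is scored as toxicity; potency is the fitted concentration of half-maximal effect; % is set by controls: 0 for no effect and ±100 for the full control effect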
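Step one: seed cells (200 cells/uL, DMEM with 10% Nu serum, 1% pen-strep). Step two: 12-hour incubation at 37 deg C. Step three: pin 23 nL compound, incubate 24 hr. Step four: add luciferase reagent, read luminescence 12 min later.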
NPSR antagonist: antagonists of human neuropeptide S receptor cAMP signaling | Q6W5P4 | 1% of 220,000 active | AID 1461 | CHO-NPSR cells, cAMP TR-FRET, antagonist mode | Potency, µM (highest dose often 38.3 µM), without a hit: at the top dose activity change, negative = inhibition, actives largely listed as inhibitors; note: potency is the fitted concentration of half-maximal effect; % is set by controls: 0 for no effect and ±100 for the full control effect; nearly all actives have a fitted effect of over 50% in size
TSHR antag: human thyrotropin receptor antagonism; P16473; TSHR-expressing cells, TSH-stimulated cAMP HTRF, 2 h; hits give low values; activity change, negative = inhibition, % at 11.5 µM; 0.2% of 330,000 active; AID 504810;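 active = activity change below a set negative limit, meaning inhibition stronger than a set level, cut at about -70% in these data; inconclusive = activity change between two set negative limits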; note: % is set by controls: 0 for no effect and ±100 for the full control effect
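Antagonism was scored as loss of TSH-driven cAMP in TSHR cells, stimulated with 4nM TSH (EC80) for 2 hours at 37 deg C and detected by homogeneous HTRF competition immunoassay.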
RXFP1 antagonist: antagonists of human relaxin receptor RXFP1; HEK293-RXFP1, relaxin-stimulated cAMP HTRF, 30 min; hits give low values; activity change, negative = inhibition, % at 57.5 µM; 0.59% of 350,000 active; Q9HBX9;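 active = activity change of -60% or lower, but not beyond a set lower limit; inconclusive = change between -60% and -40%, or beyond the set limit; inactive = change above -40%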; note: % is set by controls: 0 for no effect and ±100 for the full control effect
Target sequence (Q9HBX9 whole entry, looked up): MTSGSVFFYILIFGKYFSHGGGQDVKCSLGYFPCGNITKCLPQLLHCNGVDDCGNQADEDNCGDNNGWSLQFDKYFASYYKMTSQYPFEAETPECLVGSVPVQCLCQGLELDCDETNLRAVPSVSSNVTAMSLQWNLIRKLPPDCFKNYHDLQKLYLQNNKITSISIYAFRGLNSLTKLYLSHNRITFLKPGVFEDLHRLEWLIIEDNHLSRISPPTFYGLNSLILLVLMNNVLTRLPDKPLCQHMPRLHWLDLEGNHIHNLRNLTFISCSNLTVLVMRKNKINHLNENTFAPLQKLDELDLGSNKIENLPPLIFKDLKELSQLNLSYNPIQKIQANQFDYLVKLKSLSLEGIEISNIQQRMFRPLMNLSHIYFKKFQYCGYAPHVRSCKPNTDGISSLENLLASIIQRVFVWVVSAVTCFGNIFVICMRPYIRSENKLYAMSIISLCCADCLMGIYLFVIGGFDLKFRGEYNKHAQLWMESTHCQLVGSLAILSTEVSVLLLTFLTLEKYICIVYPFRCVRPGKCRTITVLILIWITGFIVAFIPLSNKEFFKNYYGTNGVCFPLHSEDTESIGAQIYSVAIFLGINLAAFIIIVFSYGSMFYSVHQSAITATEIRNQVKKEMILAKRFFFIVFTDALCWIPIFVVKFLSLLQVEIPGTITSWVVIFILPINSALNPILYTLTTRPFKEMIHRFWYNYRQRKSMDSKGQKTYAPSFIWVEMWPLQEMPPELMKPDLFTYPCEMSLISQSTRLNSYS
RXFP1 ag: RXFP1 (human) receptor agonism | Q9HBX9 | HEK293T-RXFP1 cAMP TR-FRET, 30 min; response scale: percent of porcine relaxin response, buffer zero | Potency, µM (top dose mostly 57.5 µM), inactives show at the highest dose activation, actives largely listed as activators | 0.3% of 370,000 active | AID 2676; note: potency is the fitted concentration of half-maximal effect; % is set by controls: 0 for no effect and ±100 for the full control effect; nearly all actives have a fitted effect of over 60% in size
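HEK293 cells stably expressing RXFP1, treated 30 min at 37C with compounds plus PDE4 inhibitor Ro 20174; cAMP measured by HTRF TR-FRET. Normalized to buffer and 29 nM porcine relaxin; EC50 by Hill fit.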
PTHR1 agonist: activates the human parathyroid hormone receptor PTHR1. Potency, µM (doses to about 115 µM), inactives show at the highest dose activation, most hits filed as activators. Q03431. 0.075% of 410,000 active. HEK293 GP2 PTHR1 cells, GloSensor cAMP luminescence, 1 h; note: potency is the fitted concentration of half-maximal effect; nearly all actives have a fitted effect of over 55% in size
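HEK-293-derived GP2 cells expressing PTHR1 and a GloSensor cAMP reporter, 3,000/well, plated overnight, given luciferin plus IBMX (each 0.5 mM as added) for 1 h at 37 °C, then compound for 1 h at 37 °C. Luminescence was read after 15 min at room temperature.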
The depositor's hits bear a star; [ ] = remark or other dose. Only a selection was taken, and hits are over-represented in it overall. Unless noted, calls come from the whole dose curve; as a rule, active = well fitted curve in the direction sought with a large enough effect; inconclusive = small, poorly fitted or top-dose-only effect, or another doubt; inactive = no such curve, though single readings can be large; an effect the other way counts as inactive or inconclusive.

What do the screens show for `CC1Cc2cc(/C=C3/SC(=S)NC3=O)ccc2O1` (stereo not drawn)?
HEK293 tox: 10µM*; NPSR antagonist: -52%; TSHR antag: -37; RXFP1 antagonist: -23; RXFP1 ag: -2%; PTHR1 agonist: -58%

Results for COc1ccccc1NC(=O)C1=C(C)NC(SCC(=O)c2ccc(C)cc2)=C(C#N)C1c1ccco1 (stereo not drawn) ?
NPSR antagonist: 6.3µM*; TSHR antag: 3; RXFP1 ag: 3%

What do the screens show for `CC1(C)Cc2c(sc3ncnc(NN)c23)CO1`?
HEK293 tox: -8%; TSHR antag: 14; RXFP1 antagonist: 9; RXFP1 ag: 13µM*; PTHR1 agonist: inactive

What do the screens show for `CC(C)n1cnc2c(N(C)c3ccccc3)nc(N(CCN(C)C)Cc3ccccc3)nc21`?
HEK293 tox: inconclusive; NPSR antagonist: 10µM*; TSHR antag: -5; RXFP1 ag: -1%; PTHR1 agonist: 14%

Results for OCCN(CCO)c1ccc(C(c2ccccc2Cl)c2ccc(N(CCO)CCO)cc2Cl)c(Cl)c1 ?
HEK293 tox: inconclusive; NPSR antagonist: -27%[46.1 µM]; TSHR antag: -20; RXFP1 antagonist: -60*; RXFP1 ag: 1%; PTHR1 agonist: -10%

How did CC1(c2ccc(OCC#N)cc2)C=C(c2ccc(OCC#N)cc2)n2nc(C(F)(F)F)nc2N1 (stereo not drawn) do in these assays?
HEK293 tox: 0%; NPSR antagonist: -49%; TSHR antag: -8; RXFP1 antagonist: -3; RXFP1 ag: -1%; PTHR1 agonist: -75%

How did OC(CNc1ccnc2cc(Cl)ccc12)CNC1CCCCC1 (stereo not drawn) do in these assays?
HEK293 tox: 5µM*; RXFP1 antagonist: -6; PTHR1 agonist: inactive

What do the screens show for `CC(C)C(=O)Nc1cccc(C2CN3CCSC3=N2)c1` (stereo not drawn)?
RXFP1 antagonist: 10

How did COc1ccc2c(c1)c1nc3n(c(=O)c1n2CC(=O)Nc1cc(C)[nH]n1)CCS3 do in these assays?
NPSR antagonist: -49%; TSHR antag: 5; RXFP1 ag: 22%

What do the screens show for `COc1ccccc1OCCCCN1CCN(C(c2ccccc2)c2ccccc2)CC1`?
HEK293 tox: inconclusive; NPSR antagonist: -52%; TSHR antag: 31; RXFP1 antagonist: -80*; RXFP1 ag: -1%; PTHR1 agonist: -39%

Results for COc1ccc(NC(=O)c2sc3nc4n(c(=O)c3c2C)CCC4)cc1Cl ?
HEK293 tox: -10%; RXFP1 antagonist: -10; RXFP1 ag: -1%; PTHR1 agonist: inactive

How did Cc1ccc(S(=O)(=O)c2nnn3c2nc(NC(C)C)c2sccc23)cc1 do in these assays?
HEK293 tox: -1%; RXFP1 antagonist: -23; RXFP1 ag: inconclusive; PTHR1 agonist: -24%

How did Cc1cccc(Cn2cc(C(=O)c3ccccc3)c(=O)c3cc4c(cc32)OCO4)c1 do in these assays?
HEK293 tox: -10%; RXFP1 antagonist: -31; RXFP1 ag: 0%; PTHR1 agonist: -16%

How did Cc1ccc(NC(=O)c2nc(S(=O)(=O)Cc3ccccc3C)ncc2Cl)cc1C do in these assays?
HEK293 tox: -3%; TSHR antag: inconclusive; RXFP1 antagonist: -74*; RXFP1 ag: 0%; PTHR1 agonist: -24%

How did O=C(CCCN1C(=O)c2cccc3cccc(c23)C1=O)N1CCN(c2ccccc2O)CC1 do in these assays?
HEK293 tox: inconclusive; NPSR antagonist: 2%; TSHR antag: -34; RXFP1 antagonist: -1; RXFP1 ag: 2%; PTHR1 agonist: -10%

How did Cc1ccc(CSc2nc(=O)c3c(C)cc(C)nc3n2C2CC2)cc1 do in these assays?
HEK293 tox: 2%; RXFP1 antagonist: -62*; RXFP1 ag: 10%; PTHR1 agonist: -10%

Results for COc1cccc(NC(=O)C(=O)NCC(c2ccc3c(c2)OCO3)N2CCOCC2)c1 (stereo not drawn) ?
HEK293 tox: -6%; RXFP1 antagonist: -10; RXFP1 ag: -1%; PTHR1 agonist: -16%

Results for CCOC(=O)c1ccc(O)c(O)c1 ?
RXFP1 antagonist: 12

What do the screens show for `CCC(CC)C(=O)N1CCc2cc(OC)c(OC)cc2C1COc1ccc2c(C)cc(=O)oc2c1` (stereo not drawn)?
HEK293 tox: -17%; RXFP1 antagonist: 0; RXFP1 ag: 0%; PTHR1 agonist: inactive

What do the screens show for `Cc1ccc(S(=O)(=O)Nc2ccccc2N(C)S(=O)(=O)c2ccc(C)cc2)cc1`?
HEK293 tox: 9%; TSHR antag: -75*; RXFP1 ag: 0%; PTHR1 agonist: -4%

Results for Cc1nc2ccccn2c1C(=O)NNC(=S)Nc1ccc(Cl)cc1 ?
HEK293 tox: 18%[1.53 µM]; NPSR antagonist: -4%; TSHR antag: 0; RXFP1 antagonist: -6; RXFP1 ag: 2%; PTHR1 agonist: -13%

What do the screens show for `NC(=S)N/N=C/c1ccc(-n2nncc2-c2ccc(Cl)cc2)cc1`?
HEK293 tox: inconclusive; RXFP1 antagonist: -73*; RXFP1 ag: 1%; PTHR1 agonist: inconclusive

Results for C=C1C(=O)CC2=C1[C@](Cc1ccc(F)cc1)(C(=O)OC)N(C(=O)c1ccccc1)C2 ?
HEK293 tox: 0%; PTHR1 agonist: -2%

Results for O=C1c2[nH]nc(-c3ccccc3O)c2C(c2ccc(Cl)cc2)N1Cc1ccco1 (stereo not drawn) ?
HEK293 tox: -28%; RXFP1 antagonist: -111*; RXFP1 ag: 0%; PTHR1 agonist: inactive

Results for O=C(NNC(=O)c1ccc(Cn2cccn2)o1)NC12CC3CC(CC(C3)C1)C2 ?
HEK293 tox: 3%; TSHR antag: -27; RXFP1 antagonist: 4; RXFP1 ag: 6%; PTHR1 agonist: inactive

How did Cn1ccc2cc(-c3ccc4ncnc(NCc5cccc(F)c5)c4c3)ccc21 do in these assays?
TSHR antag: -6; RXFP1 ag: 2%

Results for CCCCCN(C(=O)COC(=O)COc1c(C)cc(C)cc1C)c1c(N)n(CCCC)c(=O)[nH]c1=O ?
HEK293 tox: -10%; TSHR antag: -22; RXFP1 antagonist: -69*; RXFP1 ag: 0%; PTHR1 agonist: inactive

Results for CNC(=S)NC(CC(=O)OC)c1ccc2c(c1)OCO2 (stereo not drawn) ?
HEK293 tox: 1%; NPSR antagonist: 8%; TSHR antag: -5; RXFP1 antagonist: 15; RXFP1 ag: 0%; PTHR1 agonist: -13%
